# Measured values published in PubChem BioAssay AID902 (National Center for Advancing Translational Sciences (NCATS), 2007).
# Screen size: about 130,000 compounds; about 1,900 (1.5%) were called active. Roughly 5% stayed inconclusive and do not appear here. The sample as a whole holds a higher share of actives than the screen did. A number with no mark means an inactive call. The call rests on the fitted dose curve; in most records, active means well fitted cell-killing curve with a large enough effect; inconclusive means small, poorly fitted or top-dose-only effect; inactive means no such curve, though single readings can be large or run the other way.
# Assay: qHTS Screen for Compounds that Selectively Target Cancer Cells with p53 Mutations: Cytotoxicity of p53ts Cells at the Nonpermissive Temperature; further: nearly all actives have a fitted effect of over 55% in size
# Conditions: H1299-p53A138V viability at 39C, ATP luminescence, 24 h; series mostly up to 46.1 µM; activity change, negative = cell killing: at the top concentration
# From the text: NIH Chemical Genomics Center [NCGC] NIH Molecular Libraries Screening Centers Network [MLSCN] MLSCN Grant: 1 X01 MH079844-01 Assay Submitter (PI): Dr. SUN, YI, University of Michigan NCGC Assay Overview: Synthetic Lethal Screen for Compounds to Kill Cancer Cells with p53 Mutation. Tumor suppressor gene p53 serves as a major cellular barrier against tumorigenesis. […] The goal of this screening is to identify small molecule probes that selectively kill cancer cells with mutations in p53. This screening was carried out using two lines of H1299 lung cancer cells. The H1299-p53 A138V line express a temperature sensitive p53 mutant (p53ts) in which the mutant p53 protein (A138V) is in the mutant confirmation when grown at 39C (the nonpermissive temperature) and in the wild type conformation when grown at 32C (the permissive temperature). A H1299-neo line (p53 null) grown at both 39C and 32C were used as counter-screens to filter out false positive associated with temperature shifting. The small molecular compounds that selectively target mutant p53-containing cancer cells were selected as candidate probes for further study. A cytotoxicity assay based on the measurement of ATP contents in cells was used in this screen. Concentration-responses of all the compounds in the library collection were determined in qHTS using the cell lines and temperature conditions as above.
# NCGC Assay Protocol Summary: Both the H1299-p53A138V and H1299-neo cell lines were provided by Dr.Yi Sun, a PI at the University Michigan. The cells were maintained and cultured at 37C. The resuspended frozen cells were used to plate the cells in the 1536-well assay plates at a density of 600 cells per well in 5 ul medium. The assay plates with the cells were incubated at 37C for 16 to 30 hours before the experiments. The library compounds in DMSO solution were added to the cells in assay plates and incubated 24 hours at 39C (for mutant p53 conformation) or 32C (for normal p53 conformation as control). An ATP_lite assay kit (PerkinElmer) was used to determine the cell viability. Tomaxifen (100uM) was used as the positive control for cell killing. Data were normalized to the controls for basal activity (DMSO only) and 100% killing (100uM tamoxifen). AC50 values were determined from concentration-response data modeled with the standard Hill equation. P53 assay protocol: 1. Reagent; 5 uL H1299-p53A138V or H1299-neo cell cells/well 2. Time; overnight; 37C incubation 3. Compounds; 23 nL; 5.9 nM to 46 uM 4. Controls; 23 nL; Tamoxifen 100 uM 5. Time; 24 hr; 39C incubation 6. Reagent; 3 uL; ATP_Lite reagent 7. Time; 20 min; Room Temperature 8. Detection; Luminescence; Viewlux plate reader Keywords: p53, synthetic lethal, cancer, cell viability, cytotoxicity, H1299 cell line, luminescence, MLSMR, MLSCN, NIH Roadmap, qHTS, NCGC
# On the % scale 0 is the no-effect control and ±100 the full control effect; potency means the concentration at half of the fitted maximal effect.
SMILES,"activity change, negative = cell killing",Potency
CCCCN1C(=O)c2[nH]nc(-c3ccccc3O)c2C1c1cccc(OCc2ccccc2)c1 (configuration not stated),–,25.1 µM (active)
Cc1nc2ccn(Cc3cccs3)c(=O)c2cc1C(=O)NCc1ccc(Cl)cc1,-19%,–
O=C(O)c1ccc(Cn2c(SCc3ccc(F)cc3)nc3ccncc32)cc1,-19.3%,–
CN(C(=O)CN1C(=O)CCSc2ccc(S(=O)(=O)N3CCCC3)cc21)c1ccccc1,-4.63%,–
CCCS(=O)(=O)c1c(Nc2ccccc2C)sc(C(=O)c2ccccc2)c1N,-12.5%,–
CSc1nc(Nc2ccc(F)cc2)cc(-c2ccccc2)n1,–,12.6 µM (active)
CCCCN(CCCNC(=O)c1cc(Nc2ccccc2OC)nc2ccccc12)c1ccccc1,17.8%,–
COc1cccc(NC(=O)CSc2cc(=O)n(C)c3ccc(Cl)cc23)c1,-18.7%,–
CCC(C)c1ccc2oc(-c3ccc(NC(=O)c4cc5ccccc5o4)cc3)nc2c1 (configuration not stated),12.3%,–
Cc1ccc(C)c(S(=O)(=O)c2nnn3c2nc(N2CCOCC2)c2sccc23)c1,-8.81%,–
Cc1c(NC(=O)C(C)(C)C)cccc1-c1nc2ccccc2s1,–,15.8 µM (active)
O=C(NC1CC(=O)N(c2ccccc2)C1)c1ccco1 (configuration not stated),-7.23%,–
Cc1ccccc1NC(=O)c1ccccc1,2.54%,–
Cc1cccc(NC(=O)c2cc(S(=O)(=O)N3CCC4(CC3)OCCO4)ccc2F)c1,5.17%,–
Cc1ccc(Nc2c(-c3ccc(C)s3)nc3ccccn23)cc1,1.41%,–
Cc1noc(/C=C/N(C)C)c1S(=O)(=O)N1CCCC(C(=O)Nc2cccc(F)c2)C1 (configuration not stated),-0.583%,–
CCCCc1nn2c(=O)cc(COC(=O)c3ccc(NC(=O)c4ccccc4C)cc3)nc2s1,-22%,–
O=c1oc2cc(O)ccc2cc1-c1ccc(F)cc1,7.63%,–
O=C(c1ccc2c(c1)N(Cc1ccccc1)C(=O)c1ccccc1S2(=O)=O)N1CCCC1,-14.6%,–
CCC(CC)c1nnc(NS(=O)(=O)Cc2ccccc2)s1,2.97%,–
Cc1ccc(C(=O)Nc2ccc3[nH]c(=O)c(=O)[nH]c3c2)cc1,-13.9%,–
CCc1ccc(CNC(=O)c2cc3cc4ccc(OC)cc4nc3o2)cc1,22.4%,–
CC1Cc2cc(S(=O)(=O)CCC(=O)Nc3ccc(F)c(Cl)c3)ccc2N1C(=O)C1CC1 (configuration not stated),-11.4%,–
c1ccc(-n2ncc(-c3nn[nH]n3)n2)cc1,-2.58%,–
CCOC(=O)CNC(=O)c1cc2c(=O)n3cccc(C)c3nc2s1,-21.7%,–
CCSc1ncc(Cl)c(C(=O)Nc2cc(C)ccc2C)n1,-3.08%,–

SMILES,"activity change, negative = cell killing",Potency
c1ccc2[nH]c(NCCN3CCOCC3)nc2c1,2.07%,–
CCN(C(=O)Cn1cnc2sc(C)c(S(=O)(=O)N3CCN(c4ncccn4)CC3)c2c1=O)c1ccccc1F,2.64%,–
Cc1ccc(C)c(N2CCN(CCCNC(=O)Nc3ccc(Cl)cc3)CC2)c1,–,10 µM (active)
O=C(Cn1nnc(-c2ccccc2)n1)NCc1ccccc1,6.92%,–
COc1ccc(NC(=O)c2c(C)oc3c2CCCC3)cc1,-9.84%,–
COc1ccc(N2C(=O)CS(=O)(=O)C23C(=O)N(Cc2ccc(C)cc2)c2ccccc23)cc1Cl (configuration not stated),21%,–
CC(C)c1ccc(C2CC(=O)N3CN(C4CCCCC4)CSC3=C2C#N)cc1 (configuration not stated),6.4%,–
CC(C)S(=O)(=O)c1oc(-c2ccc(F)cc2)nc1S(=O)(=O)c1ccc(F)cc1,–,3.16 µM (active)
O=C(CN1C(=O)c2ccccc2S1(=O)=O)N1CCc2ccccc21,–,2 µM (active)
CCOc1cccc(NC(=O)CSc2ncc(-c3ccc(Cl)cc3)[nH]2)c1,–,20 µM (active)
CCOC(=O)c1c(S(=O)(=O)N2CCCC(C(=O)NCc3ccc(F)cc3)C2)c(C)n(CC)c1C (configuration not stated),-13.8%,–
COc1ccc(N2CCN(C3=NS(=O)(=O)C(c4cccc(Br)c4)=C3C)CC2)cc1,-1.65%,–
CC(C)c1nc(-c2ccccn2)no1,-4.4%,–
Cc1nn2c3ccccc3nc2n(C)c1=O,0.337%,–
COc1ccc(NS(=O)(=O)c2cc3c4c(c2)CC(=O)N4CCC3)cc1Cl,-7.45%,–
c1coc(-c2nc3nc4ccccc4n3nc2-c2ccco2)c1,-3.02%,–
COc1ccccc1-n1nnnc1S(=O)(=O)Cc1ccc(Cl)cc1,–,6.31 µM (active)
Cn1c(=NC(=O)c2cnccn2)sc2ccccc21,–,10 µM (active)
CCc1ccc(NC(=O)CCS(=O)(=O)c2cc3c(cc2Cl)NC(=O)CO3)cc1,-21.4%,–
CCCOc1ccc(C2c3c(-c4ccccc4O)n[nH]c3C(=O)N2Cc2cccnc2)cc1 (configuration not stated),–,12.6 µM (active)
O=C(CSc1nnc(-c2ccccc2F)o1)Nc1cccc(C(F)(F)F)c1,8.67%,–
c1csc(-c2nc(-c3ccncc3)no2)c1,-9.47%,–
Cc1nn2c(=O)cc(COC(=O)c3cccc(NC(=O)COc4ccccc4Cl)c3)nc2s1,–,12.6 µM (active)
COc1ccc(CNC(=O)c2cc3c(-c4ccccc4F)nn(C)c3s2)c(OC)c1,14.9%,–
COc1ccccc1CNC(=O)CCCn1c(=O)c2ccccc2n(CC(=O)Nc2ccc(C)cc2Cl)c1=O,-3.44%,–
CCOC(=O)c1ccc(NC(=O)c2nc(SCc3ccc(F)cc3)ncc2Cl)cc1,-9.35%,–
